# Data from PubChem BioAssay (Tox21).
# Records with an inconclusive call do not appear. Where a call stands in place of a potency, no number is given. Activity calls are given as the source filed them. Unless noted, the call rests on the fitted dose curve; in most records, active means well fitted curve in the direction sought with a large enough effect in the repeat runs; inconclusive means weak or mixed curves; inactive means no such curve, though single readings can be large; an effect the other way counts as inactive or inconclusive.
# Key:
# [1] = qHTS assay to identify small molecule antagonists of the sonic hedgehog signaling (Shh) pathway (AID 1259369; calls by dose curve; further: nearly all actives have a fitted effect of over 45% in size)
# How it was run: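 Antagonist mode: compound added to 3T3 Gli1-Luc cells followed by conditioned-medium stimulation, 24 h at 37 C, 5% CO2. Inhibition taken as loss of Gli1-driven luciferase luminescence.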
# [2] = biological target: Estrogen receptor beta (Homo sapiens) (UniProt Q92731); experiment: qHTS assay to identify small molecule agonists of the estrogen receptor beta (ER-beta) signaling pathway (AID 1259377; active means well fitted activation curve with a large enough effect in the signal ratio in the repeat runs, not every such curve was filed as active; the % refers to the signal ratio)
# How it was run: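 Measured by fluorescence intensity from a B/G FRET beta-lactamase substrate (2 h, room temperature) in ER-beta-UAS-bla HEK293T cells treated with DMSO-dissolved compounds for 16 hr at 37C and 5% CO2.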
# [3] = biological target: Estrogen receptor beta (Homo sapiens) (UniProt Q92731); experiment: qHTS assay to identify small molecule antagonists of the estrogen receptor beta (ER-beta) signaling pathway (AID 1259378; active means well fitted inhibition curve with a large enough effect in the signal ratio in the repeat runs, not every such curve was filed as active; the % refers to the signal ratio)
# How it was run: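 ER-beta-UAS-bla HEK293T (GripTite) cells in 2% charcoal-stripped FBS medium were preincubated 6 hr at 37C, dosed with compound, then stimulated with 1 nM E2 (final) for 16 hr; beta-lactamase reporter read by B/G FRET fluorescence after 2 hr substrate loading.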
# [4] = qHTS assay to identify small molecule agonists of the androgen receptor (AR) signaling pathway in the presence of an antagonist - cell viability counter screen (AID 1259379);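 further: MDA-kb2 human breast cancer cells carrying an MMTV luciferase reporter; series mostly up to about 92 µM; nearly all actives have a fitted effect of over 25% in size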
# How it was run: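 Cytotoxicity counter-screen run in the same wells as the nilutamide-challenged (3.0 µM final) AR agonist assay in MDA-kb2 cells. Compounds tested at 15 concentrations for 16 h, 37 °C without CO2; CellTiter-Fluor fluorescence read.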
# [5] = qHTS assay to identify small molecule agonists of the estrogen receptor beta (ER-beta) signaling pathway - cell viability counter screen (AID 1259380); further: nearly all actives have a fitted effect of over 30% in size
# How it was run: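 Cell viability counter screen: CellTiter-Glo luminescence (30 min, room temperature) measured in the same wells as the beta-lactamase readout, after 16 hr compound exposure at 37C of ER-beta-bla HEK293T cells in 2% charcoal-stripped FBS medium.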
# [6] = qHTS assay to identify small molecule antagonists of the estrogen receptor beta (ER-beta) signaling pathway - cell viability counter screen (AID 1259382); further: series mostly up to about 92 µM; nearly all actives have a fitted effect of over 55% in size
# How it was run: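 Cytotoxicity was measured in the same wells by CellTiter-Glo luminescence after 30 min at room temperature. Cells were ER-beta-bla HEK293T in charcoal-stripped serum, given compound together with 1 nM E2 and incubated 16 h at 37C.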
# [7] = biological target: Estrogen receptor (Homo sapiens) (UniProt P03372); experiment: qHTS assay to identify small molecule agonists of the estrogen receptor alpha (ER-alpha) signaling pathway in the presence of an antagonist (AID 1259383; calls by dose curve; further: top concentration of the series differs between compounds; nearly all actives have a fitted effect of over 15% in size)
# How it was run: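 Agonist-mode confirmation run in the presence of 10.0nM (final) ICI-182,780 antagonist. The reporter was ERE-driven luciferase in VM7Luc4E2 cells, grown in charcoal-stripped serum. Cells were exposed to 15-concentration compound series for 22hr, then ONE-Glo luminescence was read.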
# [8] = qHTS assay to identify small molecule agonists or antagonists of the thyroid stimulating hormone receptor (TSHR) signaling pathway - wild type cell line counter screen (AID 1259384; calls by dose curve)
# How it was run: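 Wild-type HEK293 cells were plated 18 h at 37 C/5% CO2, pin-dosed with compound plus Ro20-1724 medium, held 30 min at room temperature, then given cAMP-d2 and anti-cAMP-cryptate; fluorescence was read after 1 h. Fifteen concentrations, triplicate.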
# [9] = biological target: Thyrotropin receptor (Homo sapiens) (UniProt P16473); experiment: qHTS assay to identify small molecule antagonists of the thyroid stimulating hormone receptor (TSHR) signaling pathway (AID 1259385; calls by dose curve; further: nearly all actives have a fitted effect of over 20% in size)
# How it was run: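 TSHR-HEK293 cells were plated and held 18 h at 37C/5% CO2, then given compound plus Ro20-1724 and stimulated with TSH at 1.5 ng/mL final. After 30 min at room temperature, cAMP was detected with cAMP-d2/anti-cAMP-cryptate (1 h) by fluorescence.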
# [10] = qHTS assay to identify small molecule agonists of the estrogen receptor alpha (ER-alpha) signaling pathway in the presence of an antagonist - cell viability counter screen (AID 1259386); further: series mostly up to about 92 µM; nearly all actives have a fitted effect of over 30% in size
# How it was run: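 Compounds tested at 15 concentrations for 22 h at 37C alongside 10.0nM (final) ICI-182,780 antagonist, in VM7Luc4E2 cells grown in phenol red-free, charcoal-stripped medium. Viability read by CellTiter-Fluor fluorescence after 1 h reagent incubation.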
# [11] = biological target: Progesterone receptor (Homo sapiens) (UniProt P06401); experiment: qHTS assay to identify small molecule agonists of the progesterone receptor (PR) signaling pathway (AID 1346784; calls by dose curve; further: nearly all actives have a fitted effect of over 30% in size)
# How it was run: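 The screen uses PR-UAS-bla HEK 293T cells in charcoal-stripped serum (2%). Compounds are applied for 16 hr at 37C after a 6 hr pre-incubation, and reporter activity is detected with a FRET beta-lactamase substrate after 2 hr at room temperature.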
# [12] = biological target: Progesterone receptor (Homo sapiens) (UniProt P06401); experiment: qHTS assay to identify small molecule antagonists of the progesterone receptor (PR) signaling pathway (AID 1346795; active means well fitted inhibition curve with a large enough effect in the signal ratio in the repeat runs, not every such curve was filed as active; the % refers to the signal ratio)
# How it was run: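 After 6 hr plating at 37C in 2% stripped-serum medium, PR-UAS-bla HEK293T cells got compounds, then 1 nM R5020. Sixteen hours later, LiveBLAzer substrate was applied for 2 hr at room temperature and fluorescence was recorded.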
# [13] = qHTS assay to identify small molecule antagonists of the progesterone receptor (PR) signaling pathway - cell viability counter screen (AID 1346798); further: series mostly up to about 92 µM; nearly all actives have a fitted effect of over 50% in size
# How it was run: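 Viability was determined by ATP-based luminescence (CellTiter-Glo) in PR-UAS-bla HEK293T cells cultured in 2% charcoal-stripped serum and incubated 16 hr with compounds under R5020 stimulation.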
# [14] = qHTS assay to identify small molecule agonists of the progesterone receptor (PR) signaling pathway - cell viability counter screen (AID 1346799; calls by dose curve; further: nearly all actives have a fitted effect of over 45% in size)
# How it was run: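 Viability was scored by ATP luminescence (CellTiter-Glo, 30 min, room temperature) in the same wells used for the reporter readout, after 16 hr compound exposure of PR-UAS-bla HEK293T cells.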
# [15] = qHTS assay to identify small molecule antagonists of the TGF-beta/Smad signaling pathway - cell viability counter screen (AID 1346824); further: nearly all actives have a fitted effect of over 50% in size; further: potency means the concentration at half of the fitted maximal effect
# How it was run: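 SBE-bla HEK 293T cells were plated overnight at 37 C, then given compounds in DMSO plus TGF-beta1 (added as 0.25 ng/mL solution) for 5 hr. After the bla read, CellTiter-Glo was added to the same wells and luminescence read after 30 min at room temperature.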
# [16] = qHTS assay to identify small molecule agonists of the TGF-beta/Smad signaling pathway - cell viability counter screen (AID 1346829); further: top concentration of the series differs between compounds; nearly all actives have a fitted effect of over 45% in size
# How it was run: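 Compound-treated SBE-bla HEK 293T cells (5 hr, 37 C) were assessed for viability with CellTiter-Glo in parallel with the reporter read.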
# [17] = qHTS assay to identify small molecule agonists of the TGF-beta/Smad signaling pathway (AID 1346859; active means well fitted activation curve with a large enough effect in the signal ratio in the repeat runs, not every such curve was filed as active; the % refers to the signal ratio; further: series mostly up to about 77 µM)
# How it was run: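 Dual-wavelength fluorescence (460/530 nm emission) quantified beta-lactamase expression under the Smad binding element in HEK 293T cells following 5 hr compound treatment at 37 C.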
# [18] = biological target: Androgen receptor (Homo sapiens) (UniProt P10275); experiment: qHTS assay to identify small molecule agonists of the androgen receptor (AR) signaling pathway in the presence of an antagonist (AID 1259381; calls by dose curve; further: nearly all actives have a fitted effect of over 15% in size)
# How it was run: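 Agonist-mode confirmation run against 3.0 uM final nilutamide: compounds titrated at 15 concentrations onto MDA-kb2 MMTV-luciferase reporter cells. Luminescence measured with ONE-Glo following 16 hr incubation, 37C, 0% CO2.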
# [19] = biological target: Thyrotropin-releasing hormone receptor (Homo sapiens) (UniProt P34981); experiment: qHTS assay to identify small molecule antagonists of the thyrotropin-releasing hormone receptor (TRHR) signaling pathway (AID 1346877; active means well fitted inhibition curve with a large enough effect in the repeat runs, not every such curve was filed as active; further: series mostly up to about 51 µM)
# How it was run: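 Antagonist mode: after a 5 min room-temperature compound exposure, cells were stimulated with 1 nM (final) TRH. Dye-loaded TRHR-HEK293 cells were used, and calcium-dependent fluorescence was followed for 3 min, with 15-point titrations run in triplicate.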
# [20] = biological target: Thyrotropin-releasing hormone receptor (Homo sapiens) (UniProt P34981); experiment: qHTS assay to identify small molecule agonists of the thyrotropin-releasing hormone receptor (TRHR) signaling pathway (AID 1346891; calls by dose curve;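 further: HEK293 cells expressing TRHR with calcium dye readout; series mostly up to about 58 µM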)
# How it was run: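 Kinetic fluorescence (3 min, 1 s intervals) reported intracellular calcium after compound transfer onto TRHR-Hek293 cells pre-loaded with dye for 2 h at 37 °C.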
# Androgen receptor (Homo sapiens), sequence (P10275 whole entry, looked up): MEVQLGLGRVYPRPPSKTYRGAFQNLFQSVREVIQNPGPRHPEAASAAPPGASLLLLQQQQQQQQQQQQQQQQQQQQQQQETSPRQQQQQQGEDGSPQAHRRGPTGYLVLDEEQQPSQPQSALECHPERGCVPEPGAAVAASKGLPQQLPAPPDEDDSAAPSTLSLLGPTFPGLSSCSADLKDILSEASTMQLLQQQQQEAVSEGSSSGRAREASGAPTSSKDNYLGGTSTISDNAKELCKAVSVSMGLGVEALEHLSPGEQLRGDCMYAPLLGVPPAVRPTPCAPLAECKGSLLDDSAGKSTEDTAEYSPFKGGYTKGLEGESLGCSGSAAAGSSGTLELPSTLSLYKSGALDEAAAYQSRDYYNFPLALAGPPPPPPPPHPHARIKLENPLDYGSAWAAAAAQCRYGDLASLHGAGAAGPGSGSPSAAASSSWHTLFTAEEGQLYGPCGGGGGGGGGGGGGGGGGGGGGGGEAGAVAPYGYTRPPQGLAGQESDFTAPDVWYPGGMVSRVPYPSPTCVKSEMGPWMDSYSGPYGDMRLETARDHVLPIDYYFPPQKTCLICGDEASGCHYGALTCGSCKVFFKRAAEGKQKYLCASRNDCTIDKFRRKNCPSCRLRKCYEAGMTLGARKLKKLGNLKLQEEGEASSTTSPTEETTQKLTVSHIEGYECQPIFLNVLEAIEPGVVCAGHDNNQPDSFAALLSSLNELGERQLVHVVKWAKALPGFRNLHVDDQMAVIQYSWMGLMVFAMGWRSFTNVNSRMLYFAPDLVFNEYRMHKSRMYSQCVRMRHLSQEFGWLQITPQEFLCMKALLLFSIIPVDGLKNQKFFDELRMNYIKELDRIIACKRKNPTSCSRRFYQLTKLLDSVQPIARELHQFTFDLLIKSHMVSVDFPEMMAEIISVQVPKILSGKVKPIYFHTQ
# Thyrotropin receptor (Homo sapiens), sequence (P16473 whole entry, looked up): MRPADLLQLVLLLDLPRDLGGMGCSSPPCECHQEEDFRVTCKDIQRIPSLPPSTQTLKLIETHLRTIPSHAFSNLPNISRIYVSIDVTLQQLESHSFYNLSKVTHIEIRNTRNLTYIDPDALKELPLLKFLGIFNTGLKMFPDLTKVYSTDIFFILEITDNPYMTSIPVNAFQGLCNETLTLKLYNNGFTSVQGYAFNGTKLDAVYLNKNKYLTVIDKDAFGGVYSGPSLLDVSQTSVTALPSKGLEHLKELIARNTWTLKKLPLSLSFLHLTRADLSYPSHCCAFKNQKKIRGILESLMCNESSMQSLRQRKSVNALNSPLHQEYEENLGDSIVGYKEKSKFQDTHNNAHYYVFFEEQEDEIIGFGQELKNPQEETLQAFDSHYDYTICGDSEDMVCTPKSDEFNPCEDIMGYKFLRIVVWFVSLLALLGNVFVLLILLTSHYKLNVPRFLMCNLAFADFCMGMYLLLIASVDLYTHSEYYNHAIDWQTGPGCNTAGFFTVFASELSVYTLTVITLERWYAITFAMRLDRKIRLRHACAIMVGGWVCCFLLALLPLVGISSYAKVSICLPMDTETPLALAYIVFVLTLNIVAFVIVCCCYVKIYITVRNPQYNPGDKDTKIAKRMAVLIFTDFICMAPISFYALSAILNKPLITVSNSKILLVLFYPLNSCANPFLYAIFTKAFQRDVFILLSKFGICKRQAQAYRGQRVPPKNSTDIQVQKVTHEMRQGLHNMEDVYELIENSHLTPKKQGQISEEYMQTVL
# Estrogen receptor beta (Homo sapiens), sequence (Q92731 whole entry, looked up): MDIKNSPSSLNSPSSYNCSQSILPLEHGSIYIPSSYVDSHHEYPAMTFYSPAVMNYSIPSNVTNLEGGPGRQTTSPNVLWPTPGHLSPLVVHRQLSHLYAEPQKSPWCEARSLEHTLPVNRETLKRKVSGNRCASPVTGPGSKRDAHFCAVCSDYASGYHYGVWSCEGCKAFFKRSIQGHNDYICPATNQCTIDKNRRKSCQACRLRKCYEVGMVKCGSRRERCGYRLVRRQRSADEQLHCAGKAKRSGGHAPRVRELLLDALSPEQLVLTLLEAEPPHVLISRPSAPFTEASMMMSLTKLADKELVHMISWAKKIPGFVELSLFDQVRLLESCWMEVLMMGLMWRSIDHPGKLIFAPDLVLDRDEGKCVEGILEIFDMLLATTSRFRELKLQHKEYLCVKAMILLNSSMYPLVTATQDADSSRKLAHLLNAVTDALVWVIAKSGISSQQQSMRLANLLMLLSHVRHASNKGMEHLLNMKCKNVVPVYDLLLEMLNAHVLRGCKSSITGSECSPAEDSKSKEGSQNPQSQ
# Progesterone receptor (Homo sapiens), sequence (P06401 whole entry, looked up): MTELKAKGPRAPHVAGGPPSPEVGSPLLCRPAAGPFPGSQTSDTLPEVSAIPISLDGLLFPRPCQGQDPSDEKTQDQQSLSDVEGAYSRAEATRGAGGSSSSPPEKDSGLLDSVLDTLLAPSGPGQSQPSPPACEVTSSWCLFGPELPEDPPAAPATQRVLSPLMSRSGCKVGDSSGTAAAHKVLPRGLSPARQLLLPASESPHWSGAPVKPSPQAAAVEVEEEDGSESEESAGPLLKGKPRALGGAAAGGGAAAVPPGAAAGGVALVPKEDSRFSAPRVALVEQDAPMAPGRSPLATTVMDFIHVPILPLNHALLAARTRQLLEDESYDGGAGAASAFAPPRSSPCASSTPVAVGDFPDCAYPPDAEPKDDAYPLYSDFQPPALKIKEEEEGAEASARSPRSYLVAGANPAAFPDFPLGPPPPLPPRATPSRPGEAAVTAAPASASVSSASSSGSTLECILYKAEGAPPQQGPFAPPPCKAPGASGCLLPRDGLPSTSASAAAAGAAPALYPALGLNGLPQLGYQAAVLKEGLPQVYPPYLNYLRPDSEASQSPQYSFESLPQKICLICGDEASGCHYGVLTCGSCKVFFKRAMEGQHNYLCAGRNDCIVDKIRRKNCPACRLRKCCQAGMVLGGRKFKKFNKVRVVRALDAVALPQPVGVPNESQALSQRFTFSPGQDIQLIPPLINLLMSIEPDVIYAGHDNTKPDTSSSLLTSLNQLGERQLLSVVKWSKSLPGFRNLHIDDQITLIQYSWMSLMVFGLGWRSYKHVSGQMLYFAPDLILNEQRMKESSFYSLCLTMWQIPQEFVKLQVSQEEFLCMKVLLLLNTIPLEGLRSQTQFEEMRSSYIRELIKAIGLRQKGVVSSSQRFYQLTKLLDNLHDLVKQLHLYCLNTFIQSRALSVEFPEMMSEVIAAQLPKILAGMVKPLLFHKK
# Thyrotropin-releasing hormone receptor (Homo sapiens), sequence (P34981 whole entry, looked up): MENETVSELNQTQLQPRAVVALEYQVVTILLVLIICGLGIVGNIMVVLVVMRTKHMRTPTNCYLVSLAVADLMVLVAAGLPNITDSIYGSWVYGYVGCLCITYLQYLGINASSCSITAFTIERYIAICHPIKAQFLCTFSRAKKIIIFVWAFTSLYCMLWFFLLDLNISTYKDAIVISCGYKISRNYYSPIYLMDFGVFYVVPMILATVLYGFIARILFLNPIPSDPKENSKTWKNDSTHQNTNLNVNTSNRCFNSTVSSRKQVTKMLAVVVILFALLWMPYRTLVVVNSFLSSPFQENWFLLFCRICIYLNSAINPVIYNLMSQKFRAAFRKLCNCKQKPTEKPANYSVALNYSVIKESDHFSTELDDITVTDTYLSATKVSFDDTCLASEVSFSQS
# Estrogen receptor (Homo sapiens), sequence (P03372 whole entry, looked up): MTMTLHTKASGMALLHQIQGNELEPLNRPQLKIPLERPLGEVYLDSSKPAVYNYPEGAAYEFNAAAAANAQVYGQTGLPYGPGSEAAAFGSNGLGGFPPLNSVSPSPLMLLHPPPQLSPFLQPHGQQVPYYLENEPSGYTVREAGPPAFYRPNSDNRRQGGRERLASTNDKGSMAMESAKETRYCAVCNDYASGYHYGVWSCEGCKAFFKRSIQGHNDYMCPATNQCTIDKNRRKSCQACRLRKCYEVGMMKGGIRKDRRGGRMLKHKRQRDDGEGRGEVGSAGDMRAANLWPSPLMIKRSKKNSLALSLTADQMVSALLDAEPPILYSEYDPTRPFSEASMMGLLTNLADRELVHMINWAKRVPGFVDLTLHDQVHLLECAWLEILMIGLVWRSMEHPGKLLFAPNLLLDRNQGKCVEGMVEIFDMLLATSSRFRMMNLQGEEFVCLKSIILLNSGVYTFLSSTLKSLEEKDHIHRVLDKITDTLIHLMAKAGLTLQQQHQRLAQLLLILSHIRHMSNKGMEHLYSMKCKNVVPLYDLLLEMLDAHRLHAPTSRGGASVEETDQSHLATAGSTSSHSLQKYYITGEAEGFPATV
Structure (SMILES),Potency [1],outcome [2],outcome [3],Potency [4],Potency [5],Potency [6],Potency [7],outcome [8],Potency [9],Potency [10],Potency [11],Potency [12],Potency [13],Potency [14],Potency [15],outcome [16],outcome [17],Potency [18],outcome [19],outcome [20]
NC(=O)Nc1ccccc1,inactive,inactive,inactive,inactive,inactive,inactive,inactive,inactive,inactive,inactive,inactive,inactive,inactive,inactive,inactive,inactive,inactive,–,–,–
CCOc1ccc(C(=O)OCCN(CC)CC)cc1,inactive,inactive,inactive,inactive,inactive,inactive,–,inactive,inactive,inactive,inactive,inactive,–,inactive,inactive,inactive,inactive,inactive,–,–
COC(=O)[C@@H](N)Cc1ccc(O)c(O)c1,inactive,inactive,inactive,inactive,inactive,inactive,–,inactive,inactive,inactive,inactive,inactive,inactive,inactive,inactive,inactive,inactive,inactive,inactive,inactive
O=C[C@H](O)[C@@H](O)[C@H](O)[C@H](O)CO,inactive,inactive,inactive,inactive,inactive,inactive,inactive,inactive,inactive,inactive,inactive,inactive,inactive,inactive,inactive,–,inactive,–,inactive,inactive
CCn1nc(C(=O)O)c(=O)c2cc3c(cc21)OCO3,inactive,inactive,inactive,inactive,inactive,inactive,inactive,inactive,inactive,inactive,inactive,inactive,inactive,inactive,inactive,inactive,inactive,inactive,–,–
CC1=CC(C)C(C=O)CC1 (centres undefined),inactive,inactive,inactive,inactive,inactive,inactive,inactive,inactive,inactive,inactive,inactive,inactive,inactive,inactive,4.9 µM (active),inactive,inactive,–,inactive,inactive
CN1CCC(=C2c3ccccc3CC(=O)c3sccc32)CC1,inactive,inactive,inactive,inactive,inactive,inactive,inactive,inactive,inactive,inactive,inactive,inactive,inactive,inactive,inactive,inactive,inactive,–,–,–
ClC(Cl)(Br)Br,inactive,inactive,inactive,inactive,inactive,inactive,inactive,inactive,inactive,inactive,inactive,inactive,inactive,–,inactive,inactive,inactive,inactive,–,–
O=C(O)CCCl,inactive,inactive,inactive,inactive,inactive,inactive,inactive,inactive,inactive,inactive,inactive,inactive,inactive,inactive,inactive,inactive,inactive,–,inactive,inactive
COCCCOCCCOC,inactive,inactive,inactive,inactive,inactive,inactive,inactive,inactive,inactive,inactive,inactive,inactive,inactive,inactive,inactive,inactive,inactive,–,inactive,inactive
N=C(N)c1ccc(OCCCOc2ccc(C(=N)N)cc2)cc1,inactive,inactive,inactive,inactive,inactive,inactive,inactive,inactive,inactive,inactive,inactive,inactive,inactive,inactive,inactive,inactive,inactive,–,–,–
CN1C(=O)N(C)C(O)C1O (centres undefined),inactive,inactive,inactive,inactive,inactive,inactive,inactive,inactive,inactive,inactive,inactive,inactive,inactive,inactive,inactive,inactive,inactive,–,inactive,inactive
Nc1cc(=O)[nH]c(N)n1,inactive,inactive,inactive,inactive,inactive,inactive,inactive,inactive,inactive,inactive,inactive,inactive,inactive,inactive,inactive,inactive,inactive,–,inactive,inactive
Cc1cnc(NS(=O)(=O)c2ccc(N)cc2)nc1,inactive,inactive,inactive,inactive,inactive,inactive,inactive,inactive,inactive,inactive,inactive,inactive,inactive,inactive,inactive,inactive,inactive,inactive,inactive,inactive
